High-throughput results (PubChem BioAssay)
A549 viability – Nrf2 qHTS screen for inhibitors: counterscreen for cytotoxicity; 390,000 tested, 0.16% active; Potency, µM (doses to about 46 µM), for inactives: at the highest dose activity change, negative = cytotoxicity, most hits filed as inhibitors; AID 504648, 2011; A549 ARE-Fluc cells, CellTiter-Fluor viability, 18-24 h; also: % is scaled to controls: 0 for no effect and ±100 for the full control effect
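A549 ARE-Fluc cells in 5% FBS OPTI-MEM, 5000 cells/well, rested 2 h then exposed to compounds in concentration-response for 18-24 h at 37 °C. Viability by CellTiter-Fluor fluorescence (Ex 405/Em 525) after 30 min; luciferase luminescence (BugLite, 15 min, RT) read afterwards.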
Nrf2 block – Nrf2 qHTS screen for inhibitors; Potency, µM (series often up to 46 µM), for the others: at the highest dose activity change, negative = inhibition, most hits filed as inhibitors; 360,000 tested, 2.1% active; A549 ARE-Fluc reporter, luciferase luminescence, 18-24 h; also: % is scaled to controls: 0 for no effect and ±100 for the full control effect; nearly all actives have a fitted effect of over 60% in size
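Quantitative HTS in A549 cells stably bearing an antioxidant response element-firefly luciferase construct. Inhibition of Nrf2-driven transcription was scored by luminescence after 18-24 h of compound exposure at 37 °C.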
ATXN2 expr inh – Primary qHTS for Inhibitors of ATXN expression; HEK-293 ATXN2-luciferase reporter, luminescence, 24 h; AID 1745845, 2022; Potency, µM (doses to about 57 µM), inactives show top-dose activity change, negative = inhibition, hits mostly inhibitors; 360,000 tested, 0.72% active; also: % is scaled to controls: 0 for no effect and ±100 for the full control effect; nearly all actives have a fitted effect of over 55% in size
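ATXN2-luciferase reporter cells (luciferase flanked by upstream and downstream ATXN2 gene portions) were treated 24 h at 37 °C with compounds at up to 57 uM. SteadyGlo luminescence gave expression; GF-AFC fluorescence gave viability.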
ATXN viability – Viability Counterscreen for Primary qHTS for Inhibitors of ATXN expression; Potency, µM (series often up to 56.7 µM), hits mostly cytotoxic; S2 cells (HEK-293 line with an ATXN2-luciferase reporter) viability, CellTiter-Fluor protease fluorescence, 24 h; 400,000 tested, 0.49% active; also: nearly all actives have a fitted effect of over 40% in size
TGFb inhibitor – qHTS for Inhibitors of TGF-b. HepG2 CAGA-GFP TGF-b/SMAD3 reporter, GFP fluorescence, 18 h; TGF-beta stimulated, 500 pg/mL final. Potency, µM (series often up to 46.1 µM), without a hit: at the top dose activity, negative = inhibition, most hits filed as inhibitors. 410,000 tested, 1.2% active. AID 588855, 2011; also: % is scaled to controls: 0 for no effect and ±100 for the full control effect; nearly all actives have a fitted effect of over 65% in size
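Smad-responsive CAGA-GFP expression was quantified in HEPG2 cells exposed to compounds and 500 pg/mL final TGF-beta for 18 h at 37 degrees C; unstimulated wells defined full inhibition.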
HepG2 viability – qHTS for Inhibitors of TGF-b: Cytotox Counterscreen | HepG2 CAGA-GFP viability, ATP luminescence, 18 h | Potency, µM (highest dose often 46.1 µM), for the others: at the highest dose activity change, negative = cytotoxicity, most hits filed as cytotoxic | AID 588856, 2011 | 410,000 tested, 0.76% active
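HepG2 CAGA-GFP cells (1000/well, DMEM with 1% FBS) received compound, then TGF-beta at 500 pg/mL final, and were incubated 18 hours at 37 degrees C. Viability was read by CellTiter-Glo luminescence. Media-only wells were set as complete cell-killing and DMSO as no toxicity.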
* = called active by the depositor; [ ] = dose if it differs, or a comment. A selection: hits, their analogues and other compounds. The true share with any hit is near 3.8%. Calls follow the shape of the dose curve; as a rule, active = well fitted curve in the direction sought with a large enough effect; inconclusive = small, poorly fitted or top-dose-only effect, or another doubt; inactive = no such curve, though single readings can be large; an effect the other way counts as inactive or inconclusive. Potency is read from the fitted curve at half-maximal effect.

How did CCOc1ccc(S(=O)(=O)NCC(c2cccs2)S(=O)(=O)c2ccc(C)cc2)cc1 (centres undefined) do in these assays?
A549 viability: 0%; TGFb inhibitor: 5µM*; HepG2 viability: -36%

Results for CC(C)(C)c1cc(NCc2ccccn2)n2ncc(-c3ccc(Cl)cc3)c2n1 ?
A549 viability: 2%; Nrf2 block: 0%; ATXN viability: inactive; TGFb inhibitor: -13%; HepG2 viability: -12%

Results for Cc1cc(C=c2sc3nc4ccccc4n3c2=O)c(C)n1-c1ccccc1 ?
ATXN2 expr inh: 0.24µM*

How did CCOc1ccc(-c2noc(CCC(=O)O)n2)cc1 do in these assays?
A549 viability: 5%; Nrf2 block: 3.3µM*; ATXN2 expr inh: inconclusive; ATXN viability: inactive; TGFb inhibitor: -16%; HepG2 viability: -19%

Results for COc1ccc2cc3c(N)nn(C(=O)c4ccc(F)cc4)c3nc2c1 ?
A549 viability: -26%; Nrf2 block: 5.8µM*; ATXN viability: inactive; TGFb inhibitor: 2%; HepG2 viability: -21%

How did Cc1ccc(-n2nnnc2C2CCN(S(=O)(=O)c3ccc(OC(F)(F)F)cc3)CC2)cc1 do in these assays?
A549 viability: 1%; Nrf2 block: 6%; TGFb inhibitor: 6%; HepG2 viability: 2%

How did N#Cc1nc(-c2ccc(COc3ccc(Cl)cc3)o2)oc1N1CCCCC1 do in these assays?
A549 viability: 12%; Nrf2 block: inconclusive; ATXN2 expr inh: -16%; ATXN viability: inactive; TGFb inhibitor: -17%; HepG2 viability: -2%

How did Cc1nnc(N/N=C/c2ccccc2F)n1N do in these assays?
A549 viability: -8%; Nrf2 block: 5%; ATXN2 expr inh: -18%; ATXN viability: inactive; TGFb inhibitor: 0%; HepG2 viability: 1%

What do the screens show for `CC(C)[C@H](NC(=O)OC(C)(C)C)c1nnc(S(=O)(=O)Cc2c(F)cccc2Cl)o1`?
A549 viability: -2%[1.84 µM]; Nrf2 block: -21%; ATXN2 expr inh: inconclusive; TGFb inhibitor: 11µM*; HepG2 viability: 20µM*

How did CCCOc1ccccc1N/C(N)=N/c1nc(C)cc(C)n1 do in these assays?
A549 viability: 8%; Nrf2 block: -3%; ATXN2 expr inh: -28%[11.3 µM]; ATXN viability: inactive; TGFb inhibitor: -17%; HepG2 viability: -7%

How did CCCCNC(=O)C1(C)CCCCN1Cc1ccccc1-c1ccccc1 (centres undefined) do in these assays?
ATXN2 expr inh: inconclusive; ATXN viability: inactive; TGFb inhibitor: inconclusive; HepG2 viability: 20µM*

What do the screens show for `CC(C)COc1ccc(CC(=O)NO)cc1`?
TGFb inhibitor: 3%; HepG2 viability: 3%

How did CSc1cccc(NC(=O)Cn2c3ncccc3c(=O)n2-c2ccc(C)cc2)c1 do in these assays?
A549 viability: 0%; Nrf2 block: -25%; ATXN2 expr inh: -14%; ATXN viability: inactive; TGFb inhibitor: -4%; HepG2 viability: -23%

How did COc1ccc(OC)c(C2CC(=O)N(c3cccc(C)c3)C3=C2C(=O)OC3)c1 (centres undefined) do in these assays?
A549 viability: -12%; Nrf2 block: -5%; TGFb inhibitor: 2%; HepG2 viability: -2%

How did O=C1/C(=C\c2cccc([N+](=O)[O-])c2O)SC(=S)N1Cc1ccccc1 do in these assays?
A549 viability: inconclusive; Nrf2 block: 16µM*; ATXN2 expr inh: inconclusive; ATXN viability: inconclusive; TGFb inhibitor: 10µM*; HepG2 viability: -42%

Results for CCCCCCCCCCCCCCCCCCN(C)C ?
ATXN2 expr inh: 5%; ATXN viability: inactive

What do the screens show for `CCOc1ccc(-c2nc(Cn3c(=O)cc(C)c4c(C)nn(-c5ccc(C)cc5)c43)c(C)o2)cc1`?
A549 viability: 2%; Nrf2 block: inconclusive; ATXN2 expr inh: 11%; ATXN viability: inactive; TGFb inhibitor: -12%; HepG2 viability: 5%

How did Cn1c(=O)c2[nH]c(COc3ccc(C(C)(C)C)cc3)nc2n(C)c1=O do in these assays?
A549 viability: -19%; Nrf2 block: 12µM*; ATXN2 expr inh: -38%; ATXN viability: inactive; TGFb inhibitor: -18%; HepG2 viability: -43%

Results for CCc1ccc2oc(C(=O)Nc3ccccc3C(=O)OC)cc(=O)c2c1 ?
A549 viability: -5%; Nrf2 block: 13%; ATXN2 expr inh: 2%; ATXN viability: inactive; TGFb inhibitor: 6%; HepG2 viability: 4%

What do the screens show for `S=C(N/N=C/c1ccc2ncccc2c1)Nc1ccccc1`?
A549 viability: 3%; Nrf2 block: 13µM*; ATXN viability: inactive; TGFb inhibitor: inconclusive; HepG2 viability: 1%

What do the screens show for `Cc1onc(C(=O)NC2CCCCC2)c1[N+](=O)[O-]`?
A549 viability: 2%; Nrf2 block: 4%; TGFb inhibitor: -33%; HepG2 viability: -13%

How did Cc1ccc(/C=C/C(=O)c2ccccc(=O)c2O)cc1C do in these assays?
A549 viability: inconclusive; Nrf2 block: 21µM*; ATXN2 expr inh: inconclusive; ATXN viability: inconclusive; TGFb inhibitor: 10µM*; HepG2 viability: -48%

Results for COc1cc(C=CC(=O)c2cc(OC)c(OC)c(OC)c2)cc(OC)c1OC ?
A549 viability: inconclusive; Nrf2 block: 23µM*; ATXN2 expr inh: inconclusive; ATXN viability: inconclusive; TGFb inhibitor: 11µM*; HepG2 viability: -77%

Results for O=C(Nc1nc(-c2ccccn2)cs1)c1ccccc1-n1cnnn1 ?
A549 viability: -19%; Nrf2 block: 5.8µM*; ATXN2 expr inh: 10µM*; ATXN viability: inconclusive; TGFb inhibitor: inconclusive; HepG2 viability: -10%
